Shown is part of a subset that was picked to be rich in hits.
Tgondii IFNg: T. gondii growth inhibition with IFN-gamma, primary screen, cell-based | activity change, negative = inhibition, % (no concentration beside the values) | Toxoplasma gondii growth in IFN-gamma-treated host cells; stronger effect = lower value | AID 1259416, 2018 | 69,000 tested, 3.8% active; in the data active = activity change below about -70%, passing the limit was not always enough;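 also: host cells are HeLa cells infected with Toxoplasma gondii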
Active calls of the source: *; ! = a repeat was not active.

SMILES	Tgondii IFNg
O=C(Nc1ccccc1F)c1c(O)c2cccnc2n(Cc2ccccc2)c1=O	42
O=c1[nH]c2ccccc2n1C1CCN(CCCC(c2ccc(F)cc2)c2ccc(F)cc2)CC1	-95*!
Cc1cccc(NC(=O)c2c(O)c3cccnc3n(Cc3ccccc3)c2=O)c1	139
COC(=O)c1ccccc1NC(=O)c1cc2cccnc2n(Cc2ccccc2)c1=O	4
CN1CCc2c(CNC(=O)c3nccn3C)cncc2C1	-6
COC(=O)C[C@@](O)(CCC(C)(C)O)C(=O)O[C@@H]1C(OC)=C[C@]23CCCN2CCc2cc4c(cc2[C@@H]13)OCO4	-84*
C[C@]12CC[C@H](O)C[C@H]1CC[C@@H]1[C@@H]2CC[C@]2(C)[C@@](O)(c3ccoc3)CC[C@]12O	-3
Cc1ccc(C)c(NC(=O)c2c(O)c3cccnc3n(Cc3ccccc3)c2=O)c1	79
COCCO[C@@H]1C[C@@H]2CN(C(=O)Cc3ccccn3)CCN2C1	-3
COc1ccc(OC)c(NC(=O)c2cc3cccnc3n(Cc3ccccc3)c2=O)c1	25
c1cnc(N2CCO[C@H]3CN(Cc4cccs4)C[C@@H]32)nc1	-71*
CCCCCOc1c(OC)ccc2cc(C(=O)NCc3ccc4c(c3)OCO4)c(=O)[nH]c12	-74*!
O=C(Nc1ccc2c(c1)OCO2)c1cc2cccnc2n(Cc2ccc(F)cc2)c1=O	233
C[C@@H]1O[C@@H](O[C@@H]2C=C3CCC4C(CC[C@]5(C)[C@@H](c6ccc(=O)oc6)CC[C@]45O)[C@@]3(C)CC2)C(O)C(O)[C@H]1O (stereo not given in full)	-80*
Cc1cccc(CNC(=O)c2c(O)c3cccnc3n(Cc3ccccc3)c2=O)c1	-119*
C=CCC(O)(CC=C)C(N)Cc1ccccc1 (stereo not given)	59
CC[C@H]1CN2CCC1C[C@@H]2[C@H](O)c1ccnc2ccc(OC)cc12 (stereo not given in full)	-79*
COc1ccc(/C=C/C(=O)C2C(=O)N(C)C3(C)CC2c2cc(Br)ccc2O3)cc1OC (stereo not given)	-60
Cc1cc(CC(C)NCC(=O)Nc2cnccn2)n[nH]1 (stereo not given)	8
Oc1ccc2c3c1O[C@H]1c4[nH]c5c(c4C[C@@]4(O)[C@@H](C2)N(CC2CC2)CC[C@]314)C[C@@]1(O)[C@H]2Cc3ccc(O)c4c3[C@@]1(CCN2CC1CC1)[C@H]5O4	12
O=C(c1cnccn1)N1C[C@@H](c2cc(F)cc(F)c2)[C@@H]2[C@H]1C1CCN2CC1	-3
c1nc(N2CCOCC2)nc2c1COCC21CCN(CC2CC2)C1 (stereo not given)	-7
O=C(Nc1ccc(OC(F)(F)F)cc1)c1cc2cccnc2n(Cc2ccc(Cl)cc2)c1=O	28
COc1cc(N2CCCC3(CCN(CC(C)C)C3)C2)ncn1 (stereo not given)	23
Fc1ccc(C(OCCN2CCN(CCCc3ccccc3)CC2)c2ccc(F)cc2)cc1	14
SMILES	Tgondii IFNg
Cn1cccc1CN1CC2(CCN(Cc3cccnc3)C2)C1	-11
CSc1ccc(C(=O)N[C@H]2c3ccccc3[C@@H]3CNC[C@H]32)s1	-1
Cc1noc(C)c1CN1CC2CC(C1)N(CC(=O)O)C2 (stereo not given)	107
COC(=O)c1ccc(/C=C/C(=O)C2C(=O)N(C)C3(C)CC2c2cc(Cl)ccc2O3)cc1 (stereo not given)	1
Cc1noc(C)c1CN1CC2CC(C1)N(CCO)C2 (stereo not given)	-3
COCCN1C[C@H]2[C@H](OC)CCN(S(=O)(=O)c3cccnc3)[C@H]2C1	5
Cn1cccc1CN1CC2(CCN(c3ncccn3)C2)C1	-46
CCC(=O)N1CCC2(CC1)C(=O)N(Cc1cccnc1)CCN2C	-2
COC1C(O)CC(OC2C(O)CC(OC3C(O)CC(OC4CCC5(C)C(CCC6[C@@H]5CC(O)C5(C)C(C7=CC(=O)OC7)CCC65O)C4)OC3C)OC2C)OC1C (stereo not given in full)	-77*
Cc1ccc(NC(=O)c2c(O)c3cccnc3n(Cc3ccccc3)c2=O)c(F)c1	138
COc1ccccc1[C@@H]1CN(C(=O)c2cc(=O)[nH]c(=O)[nH]2)[C@@H]2C3CCN(CC3)[C@@H]21	6
O=C1NCCN(CC2CC2)C12CCN(Cc1cccnc1)CC2	-1
C=CCN1C[C@H]2CN(C(C)C)C[C@H]2C1=O	-32
CCS(=O)(=O)NC[C@@]12COC[C@H]1CN(Cc1c(C)noc1C)C2	-20
CN(C)c1ccc(/C=C/C(=O)C2C(=O)N(C)C3(C)CC2c2cc(Cl)ccc2O3)cc1 (stereo not given)	21
c1ccc(CN2CC[C@@H]3[C@@H]2CCN3c2ncccn2)nc1	33
CN(Cc1ccccn1)C(=O)C1C2CCC1CN(CC(=O)O)C2 (stereo not given)	-27
O=C(NCc1ccccc1Cl)c1cc2cccnc2n(Cc2ccccc2F)c1=O	79
Cc1ccccc1NC(=O)c1c(O)c2cccnc2n(Cc2ccccc2)c1=O	84
CCCN1CCC[C@@H]2Cc3nc(N)ncc3C[C@H]21	13
